# Reference: PubChem BioAssay (Tox21)
# Records with an inconclusive call do not appear. Entries that show only a call come without a potency. Active and inactive are the calls of the source. The call rests on the fitted dose curve; in most records, active means well fitted curve in the direction sought with a large enough effect in the repeat runs; inconclusive means weak or mixed curves; inactive means no such curve, though single readings can be large; an effect the other way counts as inactive or inconclusive.
# How the values were obtained:
# [1] = qHTS assay to identify small molecule antagonists of the retinoic acid receptor (RAR) signaling pathway (AID 1159552; further: nearly all actives have a fitted effect of over 50% in size; further: potency means the concentration at half of the fitted maximal effect)
# How it was run: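 Luminescence from a RARE luciferase reporter in C3RL4 cells served as read-out. Cells received compounds together with 1 uM final retinol and incubated 6 hr at 37 C before detection reagent was added for 30 min at room temperature.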
# [2] = qHTS assay to identify small molecule antagonists of the retinoid acid receptor (RAR) signaling pathway - cell viability counter screen (AID 1159551); further: nearly all actives have a fitted effect of over 35% in size
# How it was run: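 Cells (C3RL4) are plated, incubated overnight, dosed with compound in DMSO, then given retinol at 1 uM final. After 6 h at 37 C, CellTiter-Glo is added and luminescence read following 30 min at room temperature.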
# [3] = target: Luciferin 4-monooxygenase (Photinus pyralis) (UniProt P08659); experiment: qHTS assay to identify small molecule inhibitors of firefly luciferase (AID 1224835); further: nearly all actives have a fitted effect of over 25% in size; further: potency means the concentration at half of the fitted maximal effect
# How it was run: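 Quantitative HTS format; KM concentrations of both substrates. Purified P. pyralis FLuc activity quantified from luminescence images.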
# [4] = qHTS assay to identify small molecule agonists of the retinoic acid receptor (RAR) signaling pathway (AID 1159553); conditions: C3RL4 RARE luciferase reporter, agonist, 6 h; activation: at 73.3 µM (top of the series) unless noted
# How it was run: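 Seed C3RL4 reporter cells at 1,000 per well and incubate overnight at 37 C. Add compounds in DMSO, incubate 6 hr. Add luciferase reagent, wait 30 min at room temperature, read luminescence.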
# [5] = qHTS assay to identify small molecule antagonists of the estrogen related receptor (ERR) signaling pathway from Tox21 library - cell viability counter screen (AID 1224834); further: nearly all actives have a fitted effect of over 30% in size; further: potency means the concentration at half of the fitted maximal effect
# How it was run: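 ERR cells, 2,000/well; 6 h settle at 37 C/5% CO2; pin-tool compound transfer in DMSO; 17.5 h at 37 C; CellTiter-Fluor, 30 min; fluorescence intensity.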
# [6] = qHTS assay to identify small molecule antagonists of the estrogen related receptor signaling pathway with the pleiotropic PPARgamma coactivator (PGC) cell viability counter screen (AID 1224822;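 further: viability read after 17.5 h compound exposure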)
# How it was run: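 Multiplexed viability counter screen run in PGC/ERR cells treated with compounds for 17.5 h at 37 C; live-cell protease signal measured by CellTiter-Fluor fluorescence.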
# Chain of Luciferin 4-monooxygenase (Photinus pyralis) (P08659 whole entry, looked up): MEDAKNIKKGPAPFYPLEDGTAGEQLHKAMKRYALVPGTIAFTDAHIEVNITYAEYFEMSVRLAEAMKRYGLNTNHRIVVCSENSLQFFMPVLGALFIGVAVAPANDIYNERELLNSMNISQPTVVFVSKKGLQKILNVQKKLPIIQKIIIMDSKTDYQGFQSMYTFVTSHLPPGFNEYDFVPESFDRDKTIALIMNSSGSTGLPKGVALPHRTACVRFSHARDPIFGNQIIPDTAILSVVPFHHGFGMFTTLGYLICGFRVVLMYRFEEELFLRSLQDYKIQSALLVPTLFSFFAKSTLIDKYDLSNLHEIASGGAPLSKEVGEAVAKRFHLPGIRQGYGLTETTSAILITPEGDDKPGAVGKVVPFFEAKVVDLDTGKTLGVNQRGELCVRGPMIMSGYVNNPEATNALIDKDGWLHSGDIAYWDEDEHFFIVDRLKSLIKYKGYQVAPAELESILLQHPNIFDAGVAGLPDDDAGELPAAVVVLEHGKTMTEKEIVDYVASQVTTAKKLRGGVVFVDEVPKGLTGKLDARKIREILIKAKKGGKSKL
smiles,measurement,setting,value
C/C=C/C=C/COC(=O)C(C)C,Potency,[1],27.3 µM (active)
S=C([S-])NCCNC(=S)[S-].S=C([S-])NCCNC(=S)[S-].[Mn+2].[Zn+2],Potency,[2],inactive
same,Potency,[3],15.5 µM (active)
CC[C@H](C)COC(=O)/C=C/c1ccc(N=Cc2ccc(OC)cc2)cc1,Potency,[1],inactive
Cc1cc(=O)oc2cc(O)cc(O)c12,Potency,[4],inactive
same,Potency,[5],inactive
same,Potency,[3],inactive
CCCC(=O)OCOC(=O)C1=C(C)NC(C)=C(C(=O)OC)C1c1cccc(Cl)c1Cl (stereo not given),Potency,[2],inactive
same,Potency,[3],inactive
CCC(COC(=O)CCS)(COC(=O)CCS)COC(=O)CCS,Potency,[2],inactive
same,Potency,[3],inactive
Oc1ccccc1O,Potency,[1],inactive
same,Potency,[4],inactive
same,Potency,[6],inactive
O=c1[nH]c2ccccc2n1CCCN1CCN(C(c2ccccc2)c2ccccc2)CC1,Potency,[2],inactive
same,Potency,[3],inactive
CN(C)C(=O)COC(=O)Cc1ccc(OC(=O)c2ccc(N=C(N)N)cc2)cc1,Potency,[2],inactive
same,Potency,[3],inactive
CC1(C)CCC[C@]2(C)[C@H]3CC(=O)O[C@]3(C)CC[C@@H]12,Potency,[5],inactive
same,Potency,[3],inactive
COc1ccc2cc1Oc1ccc(cc1)C[C@H]1c3c(cc4c(c3Oc3cc5c(cc3OC)CCN(C)[C@@H]5C2)OCO4)CCN1C,Potency,[1],4.22 µM (active)
same,Potency,[4],inactive
same,Potency,[5],23.7 µM (active)
same,Potency,[3],inactive
CC(C)(C)c1csc(-c2cc3cc(OCc4ccccc4CC(=O)O)ccc3o2)n1,Potency,[1],inactive
same,Potency,[4],inactive
same,Potency,[3],5.03 µM (active)
CCCCCCCCCCCCOC(=O)c1ccc(O)cc1,Potency,[2],inactive
same,Potency,[3],inactive
CC1=Nc2ccccc2C1(C)C,Potency,[5],inactive
same,Potency,[3],20 µM (active)
O=C(c1ccc(O)c(O)c1)c1ccc(O)cc1O,Potency,[2],inactive
same,Potency,[3],70.9 µM (active)
CN(C)[C@@H](CCOc1cccc2ccccc12)c1ccccc1,Potency,[1],29.8 µM (active)
same,Potency,[3],inactive
